Bioassay records deposited in PubChem by several laboratories.
Jurkat tox 60K = cytotoxicity toward Jurkat cells | Jurkat E6.1 viability, ATP luminescence, 48 h | AID 463 | 1.2% of 56,000 active | inhibition, % at 4 µM;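 active = inhibition above the mean inhibition of all tested compounds plus 3 SD, cut at about 28% in these data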
JNK3 blocker = blocks human JNK3 kinase activity | P53779 | purified JNK3 kinase activity, HTS | inhibition, % at 8 µM | 0.61% of 60,000 active | AID 746; in the data active = inhibition above about 17%;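 note: 0% = DMSO and 100% = reference inhibitor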
PKA inh = blocks human protein kinase A activity; P17612; PKA Kemptide phosphorylation, Kinase-Glo ATP luminescence; inhibition, % at 6 µM; 0.1% of 65,000 active;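 active = inhibition above the screen-wide mean inhibition plus 3 SD, cut at about 21% in these data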
Hsp90 inh = displaces geldanamycin probe from tumor Hsp90; NCI-N417 lysate Hsp90, Cy3B-geldanamycin FP displacement; inhibition, % at 30 µM; 0.35% of 64,000 active; AID 429;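 active = inhibition above 50%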;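 note: 0% = tracer plus lysate wells and 100% = tracer alone without lysate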
ROCK2 blocker = ROCK2 (human) kinase inhibition. O75116. purified ROCK2, Kinase-Glo ATP depletion luminescence. inhibition, % at 6 µM. 0.35% of 60,000 active;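 active = inhibition above the screen-wide mean inhibition plus 3 SD, cut at about 18% in these data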;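 note: plate controls were DMSO wells for no effect and Y-27632 control wells after no-enzyme background subtraction for full effect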
Target sequence (O75116 whole entry, looked up): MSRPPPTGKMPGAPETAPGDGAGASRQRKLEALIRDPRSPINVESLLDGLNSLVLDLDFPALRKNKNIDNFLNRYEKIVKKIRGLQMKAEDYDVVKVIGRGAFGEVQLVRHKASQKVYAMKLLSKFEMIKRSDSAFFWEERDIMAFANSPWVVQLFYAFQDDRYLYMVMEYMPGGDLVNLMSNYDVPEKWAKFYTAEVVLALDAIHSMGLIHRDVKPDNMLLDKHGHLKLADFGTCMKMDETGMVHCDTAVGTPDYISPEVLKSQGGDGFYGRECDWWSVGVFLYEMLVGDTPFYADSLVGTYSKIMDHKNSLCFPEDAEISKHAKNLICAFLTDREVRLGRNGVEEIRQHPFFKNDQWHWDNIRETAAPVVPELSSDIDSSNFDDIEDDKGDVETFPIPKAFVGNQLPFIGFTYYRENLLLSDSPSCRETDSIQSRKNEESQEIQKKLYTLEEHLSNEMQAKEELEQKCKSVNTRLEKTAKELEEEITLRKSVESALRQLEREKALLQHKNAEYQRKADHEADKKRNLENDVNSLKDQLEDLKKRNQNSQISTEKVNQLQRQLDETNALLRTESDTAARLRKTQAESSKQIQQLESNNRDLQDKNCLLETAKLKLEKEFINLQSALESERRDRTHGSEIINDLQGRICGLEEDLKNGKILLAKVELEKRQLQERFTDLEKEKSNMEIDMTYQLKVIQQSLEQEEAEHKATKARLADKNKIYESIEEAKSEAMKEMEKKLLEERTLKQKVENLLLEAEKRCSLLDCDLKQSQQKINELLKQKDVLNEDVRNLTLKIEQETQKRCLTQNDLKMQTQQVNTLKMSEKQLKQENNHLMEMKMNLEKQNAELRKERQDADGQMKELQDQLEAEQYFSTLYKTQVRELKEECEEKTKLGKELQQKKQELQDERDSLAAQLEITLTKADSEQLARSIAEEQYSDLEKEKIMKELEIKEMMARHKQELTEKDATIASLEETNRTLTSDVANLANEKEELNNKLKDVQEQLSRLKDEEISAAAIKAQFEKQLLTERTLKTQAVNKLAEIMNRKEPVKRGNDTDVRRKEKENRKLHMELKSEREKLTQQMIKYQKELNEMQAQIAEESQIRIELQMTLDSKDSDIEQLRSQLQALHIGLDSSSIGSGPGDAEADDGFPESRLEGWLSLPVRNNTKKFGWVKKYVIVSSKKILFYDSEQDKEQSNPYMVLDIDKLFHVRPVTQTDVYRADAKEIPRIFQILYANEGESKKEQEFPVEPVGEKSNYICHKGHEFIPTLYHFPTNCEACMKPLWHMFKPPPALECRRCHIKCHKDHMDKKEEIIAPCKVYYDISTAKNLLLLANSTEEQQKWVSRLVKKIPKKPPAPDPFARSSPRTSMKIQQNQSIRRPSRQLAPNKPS
Numbers without * were called inactive; . = no result given. Only some compounds are listed: those with a hit (about 1.9% of all), similar ones and a draw of the others.

SMILES	Jurkat tox 60K	JNK3 blocker	PKA inh	Hsp90 inh	ROCK2 blocker
COC1(OC)N=C(N)C2(C#N)C(c3ccc(C)cc3)C12C#N (stereo not given)	-4	3	14	-1	11
COc1cccc(OCc2nc3ncc(Br)cc3[nH]2)c1	65*	12	7	-4	2
O=C(CN1C(=O)c2cccc3cccc1c23)Nc1ccc2c(c1)OCO2	-7	-1	6	-6	6
COc1ccc(N2CSC3=C(C#N)C(c4ccc(OC)c(OC)c4)CC(=O)N3C2)c(OC)c1 (stereo not given)	7	3	-1	77*	-3
Cc1cc(NC(=O)CCS(=O)(=O)c2nc(-c3ccccc3)cc(C(F)(F)F)n2)no1	33*	5	-6	-3	-7
CCCCNc1c(C(=O)OCC)c(=O)[nH]c2ccccc12	1	0	8	1	3
COC(=O)c1ccc2c(c1)NC(=O)C(N1CCCC1)S2 (stereo not given)	.	.	8	-6	.
O=c1c2[nH]c3ccc(F)cc3c2ncn1CCCN1CCOCC1	-4	7	-1	-4	7
COc1ccccc1N1CCN(C(=O)CSc2nnc3n2C(C)(C)Cc2ccccc2-3)CC1	60*	-1	6	-3	4
Nc1nnnn1/N=C/c1ccccc1OCc1ccccc1	5	1	8	1	5
COc1ccc(C(=O)n2c(-c3ccco3)nc3ccccc32)cc1	78*	-2	2	-5	8
Cc1cccc2cc(C#N)c(SCC(=O)N3CC(=O)Nc4ccccc43)nc12	99*	-8	4	-5	3
CCc1nnc(NC(=O)CSc2nnc(COc3ccccc3)n2-c2ccc(C)cc2)s1	3	2	-4	0	2
NC(=O)c1cc[n+](CC2=C(C(=O)O)N3C(=O)[C@@H](NC(=O)[C@@H](c4ccccc4)S(=O)(=O)[O-])[C@H]3SC2)cc1	.	.	.	1	.
COc1ccc(C2=Nn3c(nnc3-c3ccccc3OC)SC2)cc1OC	99*	13	4	1	1
CN1CCN(CC(=O)Nc2nc(-c3ccccc3)cs2)CC1	.	4	7	-1	5
Cc1sc(NC(=O)c2ccco2)c(C(c2cccnc2)N2CCN(c3ccc(F)cc3)CC2)c1C (stereo not given)	35*	-7	8	-1	1
CCN(CC)c1ccc(NC(=O)c2cccc(OC)c2)c(C)c1	20	-8	8	-4	4
CCOc1ccc(NC(=O)c2cccc3c2C(=O)N(Cc2cccnc2)C3)cc1	4	-5	7	-5	4
O=C(NCc1cccs1)c1nc2c(nnn2Cc2ccccc2Cl)c(=O)[nH]1	40*	-8	3	-2	2
O=C(CSc1c2c(nc3ccc(Cl)cc13)CCCC2)N1CCN(C(=O)c2ccco2)CC1	32	8	2	0	0
N#Cc1c(NC(=O)CSC2=NCCS2)sc2c1CCCC2	2	-2	2	-14	-7
Cn1nc(CC(=O)N2CCN(c3ccccc3)CC2)c2ccccc2c1=O	0	-3	9	-2	6
COc1ccc(CCNc2nc(C)nc3c2oc2ccccc23)cc1OC	.	.	7	.	.
NC(=O)c1sc2nc3c(c(-c4cccs4)c2c1N)CCCC3	.	.	12	-4	.
SMILES	Jurkat tox 60K	JNK3 blocker	PKA inh	Hsp90 inh	ROCK2 blocker
c1ccc2c(-c3ccncc3)c[nH]c2c1	-3	-4	65*	-3	89*
Nc1nonc1-c1nc2ccccc2n1Cc1ccc(Cl)cc1	2	-9	5	-2	7
Cc1onc(-c2ccccc2)c1C(=O)Nc1sc2c(c1C(N)=O)CCC2	.	.	2	-13	.
CS(=O)(=O)N1CCN(c2ccccc2NC(=O)CSc2ccc(Cl)cc2)CC1	8	21*	1	-4	-2
Cc1onc(-c2ccccc2)c1C(=O)N1CCN(C/C=C/c2ccccc2)CC1	13	1	5	-2	22*
COc1cccc(/C=C2/CN(C)CC3=C2OC(N)=C(C#N)C3c2cccc(OC)c2)c1 (stereo not given)	.	5	5	-9	11
O=c1c2cc3ccccc3n2cnn1Cc1ccccc1F	50*	13	1	0	-3
CCC(=O)Nc1ccc(C(=O)Cn2nc(C(=O)O)c3ccccc3c2=O)cc1	-2	-4	11	-9	33*
COc1ccccc1NC(=O)Cc1nn(C)c(=O)c2ccccc12	58*	1	4	-4	4
CC(C)Oc1ccccc1C1CC(=O)Nc2cc3c(cc21)OCO3 (stereo not given)	97*	0	4	-4	4
C1=C(c2ccccc2)CCN(c2ncnc3nc[nH]c23)C1	5	8	18	30	24*
COc1ccc(-c2nc3cc(NC(=O)Cc4ccc(OC)c(OC)c4)ccc3o2)cc1	73*	5	9	-3	6
CC(C)(C)OC(=O)n1ccc2c(NCCCN)ncnc21	.	.	.	-1	.
O=C1OCc2cc(NC(=O)C3COc4ccccc4O3)ccc21 (stereo not given)	-2	-1	11	-3	2
COc1ccc(-c2cn3c(C)c(C(=O)Nc4cc(NC(C)=O)ccc4OC)sc3n2)cc1	48*	3	-5	-3	0
Cc1cc(=O)n(C)c(=O)n1CC(=O)N1CCCCCC1	0	-12	6	-5	0
CNC(=O)c1sc2nc(-c3ccc(OC)cc3)cn2c1C	-7	-8	6	-3	2
Cc1nn(Cc2ccccc2Cl)c(C)c1C(=O)Nc1nnc(C2CC2)s1	47*	7	-3	-2	2
Cc1cc(C(=O)Nc2sc3c(c2C#N)CCCC3)no1	18	6	4	-1	1
NCCCCNS(=O)(=O)c1cccc2c(Cl)cccc12	.	.	.	-3	.
COc1ccc(C2=Nn3c(nnc3-c3ccc(OC)cc3)SC2)cc1	93*	-2	4	2	4
COc1ccc(/C=N/n2c(SC)nnc2-c2ccccc2)c(OC)c1OC	68*	0	9	0	8
CCOc1ccccc1C1CC(=O)Nc2cc3c(cc21)OCCO3 (stereo not given)	95*	0	5	3	2
CC(=O)c1ccc(OCC(O)COc2ccc(C(C)=O)cc2)cc1	3	3	17	-5	19*
Cc1c(Br)cc(C(=O)NCc2ccco2)c(C)c1C	-1	-2	1	3	-5
SMILES	Jurkat tox 60K	JNK3 blocker	PKA inh	Hsp90 inh	ROCK2 blocker
COc1cccc(Cn2c(-c3nonc3N)nc3ccccc32)c1	81*	3	-5	-1	-5
COc1ccccc1-n1cnc2cc(NCc3ccco3)ccc21	58*	1	4	-9	3
O=C(c1cccc(F)c1)N1CCCC(C(=O)N2CCCC2)C1 (stereo not given)	-3	35*	10	-2	4
CCCCCOc1ccc(C(=O)NC(CCC)C(=O)O)cc1 (stereo not given)	1	-1	6	-1	6
O=C(O)CCC(=O)N1CCCC1C(=O)O (stereo not given)	.	.	.	2	.
O=C1C(SCCO)=C(SCCO)C(=O)c2ccccc21	.	.	.	89*	.
CC1(C)CC(=O)C(/C=N/c2ncccc2C(=O)O)=C(O)C1	.	.	2	-3	.
